# From PubChem BioAssay (NCATS)
# Active and inactive are the calls of the source. Unless noted, calls follow the shape of the dose curve; as a rule, active = well fitted curve in the direction sought with a large enough effect; inconclusive = small, poorly fitted or top-dose-only effect, or another doubt; inactive = no such curve, though single readings can be large or run the other way.
# Target: Pyruvate kinase PKM (Homo sapiens) (UniProt P14618)
# Experiment: qHTS Assay for Activators of Human Muscle Pyruvate Kinase (AID 954; active = well fitted curve in the direction sought with a large enough effect, not every such curve was filed as active;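 also: 0% = uninhibited enzyme and -100% = no enzyme or full thiadiazolimine inhibition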)
# Settings: purified human muscle pyruvate kinase, luciferase-coupled luminescence, 1 h; series mostly up to 57.5 µM; activity change, negative = inhibition: at the top concentration
# Summary of the method: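 Reaction: 0.1 nM purified PKM2 with 0.5 mM phosphoenolpyruvate and 0.1 mM ADP, room temperature, 1 h. Readout: luciferase-based ATP luminescence after stop reagent. Activators judged against a 0.3 nM enzyme column.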
# Pyruvate kinase PKM (Homo sapiens), sequence (P14618 whole entry, looked up): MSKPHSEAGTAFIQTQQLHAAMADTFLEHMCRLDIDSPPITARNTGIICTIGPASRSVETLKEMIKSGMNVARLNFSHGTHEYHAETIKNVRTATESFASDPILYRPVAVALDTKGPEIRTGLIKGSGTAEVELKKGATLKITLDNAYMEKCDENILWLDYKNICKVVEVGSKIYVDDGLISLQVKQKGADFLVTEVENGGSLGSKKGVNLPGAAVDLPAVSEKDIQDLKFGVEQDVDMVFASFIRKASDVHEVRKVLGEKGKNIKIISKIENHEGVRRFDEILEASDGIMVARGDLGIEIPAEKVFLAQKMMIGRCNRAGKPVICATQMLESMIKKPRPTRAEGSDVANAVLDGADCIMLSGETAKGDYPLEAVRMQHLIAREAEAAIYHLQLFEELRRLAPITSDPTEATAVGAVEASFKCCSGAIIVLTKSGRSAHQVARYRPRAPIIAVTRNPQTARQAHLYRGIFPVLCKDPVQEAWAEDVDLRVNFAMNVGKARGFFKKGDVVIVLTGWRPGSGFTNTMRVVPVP
SMILES,"activity change, negative = inhibition",outcome
O=P(O)(O)C(Cl)(Cl)P(=O)(O)O,11.8% (inactive),–
O=S1(=O)N(CCN2CC=C(c3c[nH]c4cc(F)ccc34)CC2)c2cccc3c2N1CCC3,-18.7% (inactive),–
CP(=O)(O)C1=CCNCC1,-15.5% (inactive),–
CNC(=O)OCC[N+](C)(C)C,-4.98% (inactive),–
N#CC(C#N)=Cc1cc(O)c(O)c(O)c1,-27% (inactive),–
O=c1c2ccccc2[se]n1-c1ccccc1,-101% (inactive),–
CCCN1CCc2cc(O)cc3c2[C@H]1Cc1ccc(O)c(O)c1-3,22.4% (inactive),–
CCCN(CCC)[C@H]1CCc2c(F)ccc(O)c2C1,–,inactive
CCS(=O)(=O)Nc1cccc(C(=C2CCCCC2)c2cnc[nH]2)c1,-3.24% (inactive),–
CCCN(CCC)CCc1ccc(O)c(O)c1,-1.15% (inactive),–
Nc1ccc(CCN2CCN(c3cccc(C(F)(F)F)c3)CC2)cc1,-6.06% (inactive),–
NC(=O)COc1c(F)cc(SCCNS(=O)(=O)c2ccccc2)cc1F,16.9% (inactive),–
NCCc1c[nH]c2ccc(C(N)=O)cc12,-30.2% (inactive),–
C[N+](C)(C)CC#CCOC(=O)Nc1cccc(Cl)c1,-2.68% (inactive),–
NCCc1ccc(S(=O)(=O)F)cc1,-12.5% (inactive),–
N[C@@H](Cn1oc(=O)[nH]c1=O)C(=O)O,-0.278% (inactive),–
O=C(O)c1cc[c]([Hg][Cl])cc1,-95% (inactive),–
C[N+]1(C)[C@@H]2CC[C@H]1CC(OC(=O)c1c[nH]c3ccccc13)C2 (stereo not given in full),20.9% (inactive),–
OCc1cnc[nH]1,-27.1% (inactive),–
C[C@@H]1[C@@H]2Cc3ccc(O)cc3[C@@]1(C)CCN2CC1CC1,-12% (inactive),–
Cc1c2ccncc2c(C)c2c1[nH]c1ccccc12,-25.9% (inactive),–
C[C@@H]1O[C@H](C[N+](C)(C)C)CS1,-11.6% (inactive),–
c1ccc2c(N3CCNCC3)cccc2c1,-16.4% (inactive),–
C[N+]1(C)CCN(c2ccccc2)CC1,-10.7% (inactive),–
CCN(CCCl)Cc1ccccc1Br,-28.5% (inactive),–
Clc1ccc(N2C[C@H]3CC[C@@H](C2)N3)nn1,-8.96% (inactive),–

# Target: Alpha-galactosidase (Coffea arabica) (UniProt Q42656)
# Sequence (Q42656 whole entry, looked up): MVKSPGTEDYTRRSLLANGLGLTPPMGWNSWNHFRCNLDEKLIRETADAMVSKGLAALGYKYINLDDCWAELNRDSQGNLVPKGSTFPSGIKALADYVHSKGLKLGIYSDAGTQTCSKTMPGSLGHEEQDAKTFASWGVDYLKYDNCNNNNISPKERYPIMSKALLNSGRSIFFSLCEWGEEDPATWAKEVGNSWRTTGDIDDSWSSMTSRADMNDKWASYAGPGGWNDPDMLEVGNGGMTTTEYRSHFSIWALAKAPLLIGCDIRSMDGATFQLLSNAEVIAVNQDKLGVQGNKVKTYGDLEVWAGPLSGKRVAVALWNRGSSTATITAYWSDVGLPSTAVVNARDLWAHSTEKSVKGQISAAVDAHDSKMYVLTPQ
# Experiment: Counterscreen for Glucocerebrosidase Inhibitors: qHTS Assay for Coffee Bean alpha-Galactosidase at pH 4.5 (AID 957);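 also: plate controls were enzyme alone for no effect and no enzyme for full effect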
# Settings: purified coffee bean alpha-galactosidase, fluorogenic substrate; series mostly up to 76.9 µM; activity change, negative = inhibition: at the top concentration
# Summary of the method: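 Green coffee bean enzyme (2 nM final) was incubated with compounds (0.7 nM to 77 uM) and 4-methylumbelliferyl alpha-D-galactopyranoside (80 uM final) in 50 mM citric acid, 0.005% Tween-20, pH 4.5, 20 min at room temperature; AC50 from Hill fits.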
SMILES,"activity change, negative = inhibition",outcome
CN1CCc2cc(O)cc3c2[C@H]1Cc1ccc(O)c(O)c1-3,-1.09% (inactive),–
O=P(O)(O)C(Cl)(Cl)P(=O)(O)O,-0.277% (inactive),–
O=S1(=O)N(CCN2CC=C(c3c[nH]c4cc(F)ccc34)CC2)c2cccc3c2N1CCC3,-10.1% (inactive),–
CP(=O)(O)C1=CCNCC1,1.48% (inactive),–
C[N+]1(C)CCC(OC(=O)C(c2ccccc2)c2ccccc2)CC1,0.611% (inactive),–
CNC(=O)OCC[N+](C)(C)C,-2.5% (inactive),–
N#CC(C#N)=Cc1cc(O)c(O)c(O)c1,-3.44% (inactive),–
CCCN1CCc2cc(O)cc3c2[C@H]1Cc1ccc(O)c(O)c1-3,-0.806% (inactive),–
CCCN(CCC)[C@H]1CCc2c(F)ccc(O)c2C1,–,inactive
CCS(=O)(=O)Nc1cccc(C(=C2CCCCC2)c2cnc[nH]2)c1,1.54% (inactive),–
CCCN(CCC)CCc1ccc(O)c(O)c1,2.58% (inactive),–
Nc1ccc(CCN2CCN(c3cccc(C(F)(F)F)c3)CC2)cc1,-3.24% (inactive),–
NC(=O)COc1c(F)cc(SCCNS(=O)(=O)c2ccccc2)cc1F,1.1% (inactive),–
NCCc1c[nH]c2ccc(C(N)=O)cc12,0.682% (inactive),–
C[N+](C)(C)CC#CCOC(=O)Nc1cccc(Cl)c1,2.51% (inactive),–
NCCc1ccc(S(=O)(=O)F)cc1,-3.37% (inactive),–
N[C@@H](Cn1oc(=O)[nH]c1=O)C(=O)O,0.303% (inactive),–
O=C(O)c1cc[c]([Hg][Cl])cc1,2.41% (inactive),–
C[N+]1(C)[C@@H]2CC[C@H]1CC(OC(=O)c1c[nH]c3ccccc13)C2 (stereo not given in full),-1.53% (inactive),–
OCc1cnc[nH]1,1.5% (inactive),–
C[C@@H]1[C@@H]2Cc3ccc(O)cc3[C@@]1(C)CCN2CC1CC1,-1.06% (inactive),–
Cc1c2ccncc2c(C)c2c1[nH]c1ccccc12,-6.47% (inactive),–
C[C@@H]1O[C@H](C[N+](C)(C)C)CS1,-2.08% (inactive),–
CN(N=O)c1ccc(O)c(O)c1,-5.29% (inactive),–
c1ccc2c(N3CCNCC3)cccc2c1,-3.83% (inactive),–
C[N+]1(C)CCN(c2ccccc2)CC1,-0.059% (inactive),–
CN(N=O)c1cc(O)ccc1O,1.69% (inactive),–
CCN(CCCl)Cc1ccccc1Br,0.175% (inactive),–
Clc1ccc(N2C[C@H]3CC[C@@H](C2)N3)nn1,0.0522% (inactive),–
